# Data published in PubChem BioAssay (EPA / NIEHS).
# Values joined by “and” are separate entries in the source; they are usually repeats but may differ in a detail not shown here. Equal values may be shown once. The source holds several records for some structures; these can differ, active in one and inactive in another. Active and inactive are the calls of the source. How the source made its calls: active means hit-call score of the fitted dose curve at least 0.9, where 1 is the maximum; inactive means score below 0.9.
# What was measured:
# [1] = ATG_CRE_CIS: Attagene CIS-FACTORIAL HepG2 Assay for human cAMP Responsive Element (CRE) binding protein 3 (AID 2282926); settings: HepG2 CRE cis-reporter, Attagene multiplexed mRNA; actives raise or lower the signal
# Outline: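 HepG2 cells transiently transfected with cis-element-driven multiple reporter transcription units; CRE reporter mRNA measured 24 h after dosing by RT-PCR, 6-FAM labelling, HpaI digestion and capillary electrophoresis. Bidirectional fit versus DMSO baseline.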
# [2] = molecular target: CCAAT/enhancer-binding protein beta (Homo sapiens) (UniProt P17676); assay: ATG_C_EBP_CIS: Attagene CIS-FACTORIAL HepG2 Assay for human CCAAT/Enhancer Binding Protein (C/EBP) beta (AID 2282927); settings: HepG2 Attagene cis-factorial transcription factor reporter; actives raise or lower the signal
# Sequence of CCAAT/enhancer-binding protein beta (Homo sapiens) (P17676 whole entry, looked up): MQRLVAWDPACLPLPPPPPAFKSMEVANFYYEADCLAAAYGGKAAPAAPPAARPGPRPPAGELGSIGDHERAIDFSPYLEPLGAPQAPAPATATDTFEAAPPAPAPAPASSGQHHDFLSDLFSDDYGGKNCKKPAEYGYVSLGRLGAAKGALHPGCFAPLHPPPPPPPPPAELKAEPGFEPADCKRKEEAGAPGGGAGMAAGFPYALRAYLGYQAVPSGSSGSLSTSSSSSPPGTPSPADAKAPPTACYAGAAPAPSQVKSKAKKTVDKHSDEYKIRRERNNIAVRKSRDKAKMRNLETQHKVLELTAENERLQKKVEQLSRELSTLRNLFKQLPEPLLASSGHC
# Outline: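 HepG2 transiently transfected with multiplexed reporter units under cis-regulatory promoters reporting endogenous C/EBPb activity. After 24 h exposure, reporter mRNA assayed by RT-PCR, fluorescent labelling, HpaI digestion and capillary electrophoresis; bidirectional fitting versus DMSO.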
# [3] = ATG_CMV_CIS: Attagene CIS-FACTORIAL HepG2 Assay for human CMV (Internal Marker) (AID 2282928); settings: HepG2 CMV promoter reporter, transcription factor profiling; actives raise or lower the signal;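 further: endpoint acts as a background internal control marker rather than a target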
# Outline: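 HepG2 cells transiently transfected with multiple cis-regulated reporter units; 24 h compound exposure. Reporter mRNA quantified by RT-PCR, 6-FAM primer-extension labeling, HpaI digestion and capillary electrophoresis; bidirectional fitting against DMSO baseline.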
# [4] = ATG_DR4_LXR_CIS: Attagene CIS-FACTORIAL HepG2 Assay for human Liver X Receptor (LXR), DR4 submotif (AID 2282929); settings: HepG2 Attagene DR4 cis-reporter, mRNA transcription; actives raise or lower the signal
# Outline: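 HepG2 cells were transiently transfected with multiple cis-regulated reporter units and dosed for 24 hours. The DR4 reporter mRNA was quantified by RT-PCR, 6-FAM labelling and capillary electrophoresis. Bidirectional fits used DMSO as baseline.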
# [5] = molecular target: Aryl hydrocarbon receptor (Homo sapiens) (UniProt P35869); assay: ATG_Ahr_CIS: Attagene CIS-FACTORIAL HepG2 Assay for human Aryl Hydrocarbon Receptor (Ahr) (AID 2282930); settings: HepG2 AhR cis-factorial reporter transcription; actives raise or lower the signal
# Sequence of Aryl hydrocarbon receptor (Homo sapiens) (P35869 whole entry, looked up): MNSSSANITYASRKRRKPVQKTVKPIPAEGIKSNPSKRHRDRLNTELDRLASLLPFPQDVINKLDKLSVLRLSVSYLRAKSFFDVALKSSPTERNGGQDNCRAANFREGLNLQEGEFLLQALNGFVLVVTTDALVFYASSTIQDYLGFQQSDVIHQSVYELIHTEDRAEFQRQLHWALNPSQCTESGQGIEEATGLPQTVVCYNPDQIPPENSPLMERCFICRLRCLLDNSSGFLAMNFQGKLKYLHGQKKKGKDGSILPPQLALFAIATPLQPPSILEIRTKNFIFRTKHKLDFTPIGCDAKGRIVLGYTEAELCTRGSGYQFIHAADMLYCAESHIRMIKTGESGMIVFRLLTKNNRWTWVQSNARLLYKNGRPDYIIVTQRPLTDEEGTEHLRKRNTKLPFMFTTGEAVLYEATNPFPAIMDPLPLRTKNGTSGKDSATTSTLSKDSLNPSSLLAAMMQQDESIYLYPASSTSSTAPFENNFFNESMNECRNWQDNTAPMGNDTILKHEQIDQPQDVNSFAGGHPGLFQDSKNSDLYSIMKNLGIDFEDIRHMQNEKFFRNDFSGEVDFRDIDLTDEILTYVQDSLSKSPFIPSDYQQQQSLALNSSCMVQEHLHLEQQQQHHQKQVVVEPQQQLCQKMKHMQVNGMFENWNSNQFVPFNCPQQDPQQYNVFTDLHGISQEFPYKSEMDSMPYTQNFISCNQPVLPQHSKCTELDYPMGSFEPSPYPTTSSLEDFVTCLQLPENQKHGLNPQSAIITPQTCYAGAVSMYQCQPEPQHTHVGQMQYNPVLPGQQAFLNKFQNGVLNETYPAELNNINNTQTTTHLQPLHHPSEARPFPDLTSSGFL
# Outline: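 HepG2 cells transiently transfected with cis-element-driven multiplexed reporter units; endogenous AhR activity read as reporter mRNA 24 h after dosing, via RT-PCR, 6-FAM labelling, HpaI digestion and capillary electrophoresis. Bidirectional fit relative to DMSO.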
# [6] = ATG_AP_1_CIS: Attagene CIS-FACTORIAL HepG2 Assay for human Activator Protein 1 (AP-1) (AID 2282931); settings: HepG2 Attagene cis-factorial AP-1 reporter mRNA; actives raise or lower the signal
# Outline: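 HepG2 cells transiently transfected with cis-element-driven reporter transcription units, dosed for 24 hours. Reporter mRNA measured by RT-PCR, 6-FAM labelling, HpaI digestion and capillary electrophoresis. Bidirectional fitting against DMSO baseline.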
# [7] = ATG_AP_2_CIS: Attagene CIS-FACTORIAL HepG2 Assay for human Activator Protein 2 (AP-2) (AID 2282932); settings: HepG2 AP-2 cis-reporter, Attagene transcription factor profiling; actives raise or lower the signal
# Outline: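 Multiplexed mRNA reporter assay in HepG2: cis-regulated units report endogenous factor activity after 24 h treatment. Fluorescence from capillary electrophoresis of RT-PCR products gives the signal, with DMSO as baseline.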
# [8] = ATG_BRE_CIS: Attagene CIS-FACTORIAL HepG2 Assay for human Bone Morphogenetic Protein (BMP) Response Element (BRE) (AID 2282933); settings: HepG2 BMP response element reporter, Attagene transcription factor profiling; actives raise or lower the signal
# Outline: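 A HepG2 multiplex reporter system measured inducible reporter mRNA 24 h post-dosing. Detection: RT-PCR, 6-FAM primer extension, HpaI digestion, capillary electrophoresis. Activity fitted bidirectionally relative to DMSO.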
# [9] = molecular target: Retinoic acid receptor alpha (Homo sapiens) (UniProt P10276); assay: ATG_DR5_RAR_CIS: Attagene CIS-FACTORIAL HepG2 Assay for human Retinoic Acid Receptor Alpha (RARE), DR5 submotif (AID 2282934); settings: HepG2 Attagene cis-factorial RARE DR5 reporter, mRNA; actives raise or lower the signal;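 on AC50: reporter responds to endogenous RAR alpha beta and gamma in HepG2 not RARA alone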
# Sequence of Retinoic acid receptor alpha (Homo sapiens) (P10276 whole entry, looked up): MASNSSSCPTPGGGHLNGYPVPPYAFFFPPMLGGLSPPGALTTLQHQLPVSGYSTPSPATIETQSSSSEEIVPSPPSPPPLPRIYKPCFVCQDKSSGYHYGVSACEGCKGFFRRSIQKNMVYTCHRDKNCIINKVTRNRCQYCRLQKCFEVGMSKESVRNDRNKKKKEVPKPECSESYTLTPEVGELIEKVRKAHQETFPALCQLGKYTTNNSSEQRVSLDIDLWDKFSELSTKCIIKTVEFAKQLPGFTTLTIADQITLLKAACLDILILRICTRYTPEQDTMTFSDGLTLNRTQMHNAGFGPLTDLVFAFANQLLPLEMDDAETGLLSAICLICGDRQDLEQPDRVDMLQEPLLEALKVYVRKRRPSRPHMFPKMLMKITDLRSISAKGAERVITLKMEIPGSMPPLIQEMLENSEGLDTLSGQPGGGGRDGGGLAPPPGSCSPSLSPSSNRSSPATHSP
# Outline: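 HepG2 cells transiently transfected with multiplexed reporter units; DR5 cis-element drives reporter through endogenous transcription factors. After 24 h dosing, reporter mRNA quantified by RT-PCR, fluorescent labeling, HpaI digestion and capillary electrophoresis; bidirectional fitting versus DMSO.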
# [10] = molecular target: Transcription factor E2F1 (Homo sapiens) (UniProt Q01094); assay: ATG_E2F_CIS: Attagene CIS-FACTORIAL HepG2 Assay for human E2F Transcription Factor 1 (AID 2282935); settings: HepG2 Attagene cis-reporter, E2F reporter RNA transcripts; actives raise or lower the signal
# Sequence of Transcription factor E2F1 (Homo sapiens) (Q01094 whole entry, looked up): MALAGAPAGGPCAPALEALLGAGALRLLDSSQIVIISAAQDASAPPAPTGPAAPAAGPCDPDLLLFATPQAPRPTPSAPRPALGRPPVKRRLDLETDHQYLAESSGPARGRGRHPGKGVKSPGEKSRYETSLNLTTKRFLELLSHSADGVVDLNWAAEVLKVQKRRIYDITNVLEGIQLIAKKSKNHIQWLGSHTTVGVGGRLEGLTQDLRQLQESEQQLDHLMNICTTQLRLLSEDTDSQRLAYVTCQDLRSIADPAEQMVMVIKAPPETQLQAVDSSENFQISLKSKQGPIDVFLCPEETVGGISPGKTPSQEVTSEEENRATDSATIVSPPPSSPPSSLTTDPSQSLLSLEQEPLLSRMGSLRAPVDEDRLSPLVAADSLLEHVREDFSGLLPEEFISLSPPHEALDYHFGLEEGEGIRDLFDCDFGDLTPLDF
# Outline: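 Measures reporter transcript levels via RT-PCR with capillary electrophoresis detection in HepG2 cells harboring cis-regulated reporter units; 24 h post-dose; bidirectional curve fitting with DMSO as baseline.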
# [11] = ATG_E_Box_CIS: Attagene CIS-FACTORIAL HepG2 Assay for human Enhancer Box (E-box) (AID 2282936); settings: HepG2 E-box cis-reporter transcription, actives raise or lower the signal
# Outline: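 First, HepG2 cells receive multiple cis-regulated reporter constructs by transient transfection. Next, chemicals are applied for 24 h. Finally, reporter mRNA is quantified via RT-PCR and capillary electrophoresis, with DMSO as baseline.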
# [12] = ATG_M_61_CIS: Attagene CIS-FACTORIAL HepG2 Assay for M61 Transcription Factor (Internal Marker) (AID 2282937); settings: HepG2 Attagene CIS-FACTORIAL M61 internal marker reporter; actives raise or lower the signal
# Outline: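 HepG2 cells transiently transfected with multiplexed cis-promoter reporter units reporting endogenous transcription factor activity, measured 24 h after dosing. Reporter mRNA quantified by RT-PCR and capillary electrophoresis; bidirectional fit against DMSO baseline.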
# [13] = ATG_EGR_CIS: Attagene CIS-FACTORIAL HepG2 Assay for human Early Growth Response 1 (EGR1) (AID 2282938); settings: HepG2 Attagene CIS-FACTORIAL EGR reporter mRNA; actives raise or lower the signal
# Outline: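 HepG2 cells transiently transfected with cis-element-driven multiplexed reporter units, dosed for 24 h. EGR1-element reporter mRNA quantified by RT-PCR, 6-FAM labelling, HpaI digestion and capillary electrophoresis; bidirectional fit versus DMSO.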
# [14] = ATG_M_19_CIS: Attagene CIS-FACTORIAL HepG2 Assay for M19 Transcription Factor (Internal Marker) (AID 2282939); settings: HepG2 Attagene CIS-FACTORIAL M19 internal marker reporter; actives raise or lower the signal
# Outline: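 Chemical-treated HepG2 (24 h) with MRTU constructs; reporter transcripts detected by fluorescent RT-PCR fragment analysis on capillary electrophoresis. Internal background marker, DMSO as baseline.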
# [15] = ATG_ERE_CIS: Attagene CIS-FACTORIAL HepG2 Assay for Estrogen Response Element (ERE) (AID 2282940); settings: HepG2 ERE cis-reporter, Attagene RNA transcript; actives raise or lower the signal
# Outline: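 Human liver cells (HepG2) bearing transiently transfected, promoter-regulated reporter units were exposed 24 h. Reporter mRNA induction was detected by capillary electrophoresis of labelled RT-PCR products and fitted bidirectionally to DMSO.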
# [16] = ATG_Ets_CIS: Attagene CIS-FACTORIAL HepG2 Assay for human Erythroblast Transformation Specific (ETS) (AID 2282941); settings: HepG2 ETS cis-reporter transcription, actives raise or lower the signal
# Outline: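 HepG2 cells transiently transfected with cis-promoter reporter transcription units were dosed for 24 h; reporter mRNA was measured by RT-PCR, 6-FAM primer extension, HpaI digestion and capillary electrophoresis, with bidirectional fitting against DMSO baseline.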
# [17] = molecular target: Hepatocyte nuclear factor 3-beta (Homo sapiens) (UniProt Q9Y261); assay: ATG_FoxA2_CIS: Attagene CIS-FACTORIAL HepG2 Assay for human Forkhead box A2 (FOXA2) (AID 2282942); settings: HepG2 cis-reporter transcription factor activity, 24 h; actives raise or lower the signal
# Sequence of Hepatocyte nuclear factor 3-beta (Homo sapiens) (Q9Y261 whole entry, looked up): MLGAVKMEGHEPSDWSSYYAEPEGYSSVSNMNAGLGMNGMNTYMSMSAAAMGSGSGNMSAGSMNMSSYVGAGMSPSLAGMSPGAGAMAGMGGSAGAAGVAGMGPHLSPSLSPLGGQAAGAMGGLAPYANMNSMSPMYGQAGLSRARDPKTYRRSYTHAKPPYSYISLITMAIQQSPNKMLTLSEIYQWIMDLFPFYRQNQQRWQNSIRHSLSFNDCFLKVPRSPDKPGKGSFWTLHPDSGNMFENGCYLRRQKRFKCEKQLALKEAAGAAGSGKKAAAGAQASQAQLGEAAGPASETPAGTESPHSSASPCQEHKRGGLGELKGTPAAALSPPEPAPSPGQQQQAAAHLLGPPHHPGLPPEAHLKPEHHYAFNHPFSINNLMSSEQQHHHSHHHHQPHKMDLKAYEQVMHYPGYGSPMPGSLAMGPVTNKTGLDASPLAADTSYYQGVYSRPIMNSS
# Outline: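 HepG2 transiently transfected with a multiplexed cis-promoter reporter library read endogenous FOXA2 activity. After 24 h compound exposure, reporter mRNA was quantified by RT-PCR, HpaI digestion and capillary electrophoresis. Bidirectional fit against DMSO.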
# [18] = ATG_FoxO_CIS: Attagene CIS-FACTORIAL HepG2 Assay for human Forkhead box O (FoxO) (AID 2282943); settings: HepG2 Attagene cis-reporter, FoxO element, mRNA; actives raise or lower the signal
# Outline: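 HepG2 cells transiently transfected with cis-element-driven reporter units report endogenous FoxO activity. After 24 h chemical exposure, reporter mRNA quantified by RT-PCR, fluorescent labeling, HpaI digestion and capillary electrophoresis; bidirectional fit versus DMSO.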
# [19] = ATG_GATA_CIS: Attagene CIS-FACTORIAL HepG2 Assay for human GATA Binding Protein (AID 2282944); settings: HepG2 GATA cis-element reporter, Attagene multiplex mRNA; actives raise or lower the signal
# Outline: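 Transfected cis-reporter HepG2 cells were treated with chemicals for 24 hours. Total RNA was then converted to cDNA, amplified with reporter-specific primers and analysed by fluorescent capillary electrophoresis, using DMSO-treated wells as baseline.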
# [20] = ATG_GLI_CIS: Attagene CIS-FACTORIAL HepG2 Assay for human Zinc Finger Protein GLI1 (AID 2282945); settings: HepG2, Attagene cis-factorial reporter mRNA, GLI element; actives raise or lower the signal
# Outline: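 Transiently transfected HepG2 cells report endogenous transcription factor activity via cis-element-driven reporter units. After 24 h compound exposure, reporter mRNA was measured by RT-PCR with capillary electrophoresis; bidirectional fitting against DMSO baseline.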
smiles,measurement,setting,value
CCC(C)c1cc([N+](=O)[O-])cc([N+](=O)[O-])c1O (centres undefined),AC50,[1],14 µM (active)
same,AC50,[2],12.5 µM (active)
same,AC50,[3],19.6 µM (active)
same,outcome,[4],inactive
same,outcome,[5],inactive
same,AC50,[6],10.6 µM (active)
same,outcome,[7],inactive
same,AC50,[8],11.8 µM (active)
same,AC50,[9],13.2 µM (active)
same,outcome,[10],inactive
same,outcome,[11],inactive
same,outcome,[12],inactive
same,outcome,[13],inactive
same,outcome,[14],inactive
same,outcome,[15],inactive
same,outcome,[16],inactive
same,outcome,[17],inactive
same,outcome,[18],inactive
same,outcome,[19],inactive
same,outcome,[20],inactive
O=C(O)C(F)(F)C(F)(F)C(F)(F)C(F)(F)C(F)(F)C(F)(F)C(F)(F)C(F)(F)C(F)(F)F,AC50,[1],62.2 µM (active)
same,outcome,[1],inactive
same,outcome,[2],inactive
same,AC50,[3],86.6 µM (active)
same,outcome,[3],inactive
same,AC50,[4],27.3 µM (active) and 23.9 µM (active) and 13.3 µM (active)
same,AC50,[5],69.7 µM (active)
same,outcome,[5],inactive
same,AC50,[6],59 µM (active) and 12.1 µM (active)
same,outcome,[6],inactive
same,AC50,[7],46.5 µM (active)
same,outcome,[7],inactive
same,outcome,[9],inactive
same,outcome,[10],inactive
same,AC50,[11],88.6 µM (active)
same,outcome,[11],inactive
same,AC50,[13],42.9 µM (active) and 22.2 µM (active)
same,outcome,[13],inactive
same,outcome,[14],inactive
same,outcome,[15],inactive
same,outcome,[16],inactive
same,outcome,[17],inactive
same,outcome,[18],inactive
same,outcome,[19],inactive
same,outcome,[20],inactive
CCC(C)(c1ccc(O)cc1)c1ccc(O)cc1,AC50,[1],53.2 µM (active)
same,outcome,[1],inactive
same,outcome,[2],inactive
same,AC50,[3],56.5 µM (active) and 56.1 µM (active) and 23.2 µM (active)
same,outcome,[3],inactive
same,AC50,[4],47.5 µM (active) [middle of 4 runs]
same,AC50,[6],59.3 µM (active) and 33.4 µM (active) and 15.6 µM (active)
same,outcome,[6],inactive
same,outcome,[7],inactive
same,outcome,[8],inactive
same,outcome,[10],inactive
same,AC50,[11],43.5 µM (active)
same,outcome,[11],inactive
same,AC50,[13],48.8 µM (active)
same,outcome,[13],inactive
same,outcome,[14],inactive
same,AC50,[15],198 nM (active) [middle of 4 runs]
same,AC50,[16],53.8 µM (active)
same,outcome,[16],inactive
same,outcome,[17],inactive
same,outcome,[18],inactive
same,AC50,[19],44.9 µM (active)
same,outcome,[19],inactive
same,AC50,[20],60.5 µM (active)
same,outcome,[20],inactive
Nc1ccc(-c2ccc(N)cc2)cc1,outcome,[1],inactive
same,outcome,[2],inactive
same,outcome,[3],inactive
same,outcome,[4],inactive
same,outcome,[5],inactive
same,outcome,[6],inactive
same,outcome,[7],inactive
same,outcome,[8],inactive
same,outcome,[9],inactive
same,outcome,[10],inactive
same,outcome,[11],inactive
same,outcome,[13],inactive
same,outcome,[14],inactive
same,AC50,[15],33.2 µM (active)
same,outcome,[16],inactive
same,outcome,[17],inactive
same,outcome,[18],inactive
same,outcome,[19],inactive
same,outcome,[20],inactive
